# Inconclusive results are not listed. Activity calls are given as the source filed them. Unless noted, the call rests on the fitted dose curve; in most records, active means well fitted inhibition curve with a large enough effect; inconclusive means small, poorly fitted or top-dose-only effect; inactive means flat fitted curve, though single readings scatter.
# Columns and labels:
# [1] = qHTS drug screen for cell cycle checkpoint inhibitors in PARPi-resistant BRCA-mutant ovarian cancer cell lines. (AID 1963452; calls by dose curve); details: PEO1/OlaR viability, CellTiter-Glo luminescence, 96 h, stronger effect = lower value
# Outline: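 PEO1, PEO4 and PEO1/OlaR ovarian cancer cells, 600 per well, exposed 96 h at 37C to a dilution series. Viability read by CellTiter-Glo luminescence, normalized to DMSO and empty wells; activity summarized as Z-AUC.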
# [2] = qHTS for identification of novel therapeutic agents for treatment of microphthalmiaassociated transcription factor (MiT) renal cell carcinoma (RCC) (AID 1963991; calls by dose curve; further: potency means the concentration at half of the fitted maximal effect); details: CellTiter-Glo, 48 h; for z-score: stronger effect = lower value
# Outline: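 Viability of three TFE3-fusion renal carcinoma lines measured by CellTiter-Glo after 48 h treatment with each of 1912 compounds at 11 concentrations. Responses scaled between DMSO (100%) and empty wells (0%) before curve fitting.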
# [3] = qHTS profiling for inhibitors of Plasmodium falciparum proliferation (AID 504749); further: nearly all actives have a fitted effect of over 60% in size; further: potency means the concentration at half of the fitted maximal effect;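 on activity, negative = inhibition: 0% = DMSO vehicle and full inhibition = artemisinin control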; details: P. falciparum in erythrocytes, SYBR Green DNA, 72 h
# Outline: (§1)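 Readout was DNA-dye fluorescence from lysed cultures, ex 485/em 535 nm. Parasitized red cells had grown 72 h with compound; data scaled between 0.29 uM artemisinin and DMSO wells and corrected using vehicle-only plates.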
# [4] = system: 3D7; experiment: as above; details: P. falciparum in erythrocytes, SYBR Green DNA, 72 h; series mostly up to 28.7 µM
# Outline: as §1
# [5] = system: 7G8; experiment: as above; details: P. falciparum in erythrocytes, SYBR Green DNA, 72 h; series mostly up to 28.7 µM
# Outline: as §1
# [6] = system: AS120; experiment: as above; details: P. falciparum in erythrocytes, SYBR Green DNA, 72 h; series mostly up to 28.7 µM
# Outline: as §1
# [7] = system: ATS189; experiment: as above; details: P. falciparum in erythrocytes, SYBR Green DNA, 72 h; series mostly up to 28.7 µM
# Outline: as §1
# [8] = system: CP185; experiment: as above; details: P. falciparum in erythrocytes, SYBR Green DNA, 72 h; series mostly up to 28.7 µM
# Outline: as §1
# [9] = system: CP192; experiment: as above; details: P. falciparum in erythrocytes, SYBR Green DNA, 72 h; series mostly up to 28.7 µM
# Outline: as §1
# [10] = system: CP201; experiment: as above; details: P. falciparum in erythrocytes, SYBR Green DNA, 72 h; series mostly up to 28.7 µM
# Outline: as §1
# [11] = system: ATS95; experiment: as above; details: P. falciparum in erythrocytes, SYBR Green DNA, 72 h; series mostly up to 28.7 µM
# Outline: as §1
# [12] = system: CP191; experiment: as above; details: P. falciparum in erythrocytes, SYBR Green DNA, 72 h; series mostly up to 28.7 µM
# Outline: as §1
# [13] = system: AA1029; experiment: as above; details: P. falciparum in erythrocytes, SYBR Green DNA, 72 h; series mostly up to 28.7 µM
# Outline: as §1
# [14] = system: C2A; experiment: as above; details: P. falciparum in erythrocytes, SYBR Green DNA, 72 h; series mostly up to 28.7 µM
# Outline: as §1
# [15] = system: CP194; experiment: as above; details: P. falciparum in erythrocytes, SYBR Green DNA, 72 h; series mostly up to 28.7 µM
# Outline: as §1
# [16] = measured here: PEO1 parental Z-AUC
# [17] = TFE3-RCC UOK109 viability, measured here: UOK109 Z-AUC
# [18] = TFE3-RCC viability, measured here: UOK124 Z-AUC
# [19] = TFE3-RCC viability, measured here: UOK145 Z-AUC
# [20] = at 28.7 µM (top of the series), parasite line A
# [21] = at 12.8 µM (top of the series), parasite line A
smiles,measurement,setting,value
O=c1ncn2nc(Sc3ccc(F)cc3F)ccc2c1-c1c(Cl)cccc1Cl,Z-AUC,[1],-0.105 (inactive)
same,Z-AUC,[1]; [16],0.606
same,Z-AUC,[1]; measured here: PEO4 Z-AUC,0.747
same,z-score,[2]; [17],0.124
same,z-score,[2]; [18],1.12
same,z-score,[2]; [19],1.1
O=C(C1CC1)N1CC[C@@H](Cn2c(-c3ccc(-c4ccc5occc5c4)cc3)nc3cnccc32)C1,Z-AUC,[1],0.419 (inactive)
same,Z-AUC,[1]; [16],0.824
same,Z-AUC,[1]; measured here: PEO4 Z-AUC,0.902
same,z-score,[2]; [17],0.57
same,z-score,[2]; [18],0.377
same,z-score,[2]; [19],0.609
C1COC(NC(C2CC2)C2CC2)=N1,Z-AUC,[1],-0.361 (inactive)
same,Z-AUC,[1]; [16],-0.558
same,Z-AUC,[1]; measured here: PEO4 Z-AUC,-0.616
same,z-score,[2]; [17],0.422
same,z-score,[2]; [18],0.218
same,z-score,[2]; [19],0.0437
same,Potency,[3]; parasite line A,7.94 µM (active)
same,Potency,[4],inactive
same,Potency,[5],12.6 µM (active)
same,Potency,[6],12.6 µM (active)
same,Potency,[7],inactive
same,Potency,[8],inactive
same,Potency,[9],inactive
same,outcome,[10],inactive
CCOc1cc(C=C2C(=O)N(c3ccccc3)N=C2C)cc(Cl)c1OCC(=O)OC,z-score,[2]; [17],0.66
same,z-score,[2]; [18],0.208
same,z-score,[2]; [19],0.267
Cc1ccccc1C(OCCN(C)C)c1ccccc1 (centres undefined),"activity, negative = inhibition",[3]; [20],-3.11% (inactive)
same,"activity, negative = inhibition","[3]; at 28.7 µM (top of the series), parasite line B",5.42% (inactive)
same,Potency,[4],inactive
same,Potency,[11],8.91 µM (active)
same,Potency,[12],inactive
same,Potency,[9],inactive
O=c1n(CCCN2CCN(c3cccc(Cl)c3)CC2)nc2ccccn12,z-score,[2]; [17],-0.148
same,z-score,[2]; [18],0.322
same,z-score,[2]; [19],1.01
same,"activity, negative = inhibition",[3]; [21],-5.98% (inactive)
same,Potency,[4],inactive
same,Potency,[5],inactive
same,Potency,[13],inactive
same,Potency,[6],inactive
same,Potency,[7],inactive
same,Potency,[14],inactive
same,Potency,[8],inactive
same,Potency,[12],inactive
same,Potency,[9],inactive
same,Potency,[15],inactive
same,outcome,[10],inactive
Cc1cc2c(C(C)C)c(O)c(O)c(C=O)c2c(O)c1-c1c(C)cc2c(C(C)C)c(O)c(O)c(C=O)c2c1O,Z-AUC,[1],1.05 (inactive)
same,Z-AUC,[1]; [16],0.604
same,Z-AUC,[1]; measured here: PEO4 Z-AUC,0.413
same,Potency,[5],8.91 µM (active)
same,Potency,[6],8.91 µM (active)
CCOC(=O)C1=C[C@]2(CC)CCCN3CCc4c(n1c1ccccc41)[C@@H]32,Potency,[5],5.01 µM (active)
same,Potency,[13],10 µM (active)
same,Potency,[6],8.91 µM (active)
same,Potency,[11],12.6 µM (active)
Nc1ccc(S(=O)(=O)Nc2ccnn2-c2ccccc2)cc1,z-score,[2]; [17],2.1
same,z-score,[2]; [18],0.571
same,z-score,[2]; [19],1.56
same,"activity, negative = inhibition",[3]; [21],-1.36% (inactive)
same,"activity, negative = inhibition","[3]; at 12.8 µM (top of the series), parasite line B",3.8% (inactive)
same,Potency,[4],inactive
same,Potency,[5],inactive
same,Potency,[13],inactive
same,Potency,[6],inactive
same,Potency,[7],inactive
same,Potency,[11],inactive
same,Potency,[14],inactive
same,Potency,[8],inactive
same,Potency,[12],inactive
same,Potency,[9],inactive
same,Potency,[15],inactive
same,outcome,[10],inactive
O=C(O)COCCN1CCN(C(c2ccccc2)c2ccc(Cl)cc2)CC1 (centres undefined),z-score,[2]; [17],0.871
same,z-score,[2]; [18],0.439
same,z-score,[2]; [19],0.674
COc1ccc(-c2ccc3c(N4CCOC[C@H]4C)nc(N4CCOC[C@H]4C)nc3n2)cc1CO,Potency,"[2]; TFE3-RCC UOK109 viability, active = Z-AUC below -0.8 in all three lines",0.0935 µM (active)
same,z-score,[2]; [17],-1.8
same,z-score,[2]; [18],-2.87
same,z-score,[2]; [19],-2.13
NC(=O)C1CCCc2c1[nH]c1ccc(Cl)cc21 (centres undefined),z-score,[2]; [17],0.0433
same,z-score,[2]; [18],0.823
same,z-score,[2]; [19],0.151
OC(CN1CCC(Cc2ccc(F)cc2)CC1)c1ccc(Cl)cc1 (centres undefined),z-score,[2]; [17],0.0108
same,z-score,[2]; [18],0.291
same,z-score,[2]; [19],0.245
same,"activity, negative = inhibition",[3]; [20],-26.6% (inactive)
same,Potency,[3]; parasite line B,0.891 µM (active)
same,Potency,[4],5.01 µM (active)
same,Potency,[5],0.316 µM (active)
same,Potency,[13],1.41 µM (active)
same,Potency,[6],1.26 µM (active)
same,Potency,[7],1.41 µM (active)
same,Potency,[11],1.58 µM (active)
same,Potency,[14],inactive
same,Potency,[12],inactive
same,outcome,[10],inactive
Cn1cnc([N+](=O)[O-])c1Sc1ncnc2nc[nH]c12,Z-AUC,[1],-0.621 (inactive)
same,Z-AUC,[1]; [16],-1.27
same,Z-AUC,[1]; measured here: PEO4 Z-AUC,-1.41
same,Potency,[4],inactive
same,Potency,[13],inactive
same,Potency,[6],inactive
same,Potency,[11],inactive
same,Potency,[9],inactive
same,outcome,[10],inactive

# Source: PubChem BioAssay (NCATS)
